From PubChem BioAssay
DAX1 inh-1 – DAX1 (NR0B1) inhibition, primary screen; 1.1% of 370,000 active; AID 652010; HEK293T StAR-luciferase reporter, SF-1/DAX-1 repression relief; inhibition, % at 6.8 µM;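 active means inhibition above the mean over all tested compounds plus 3 SD, cut at about 3.6% in these data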;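 further: 0% = DAX-1 cells with DMSO and 100% = cells lacking DAX-1 with DMSO; higher inhibition means more luminescence from relief of DAX-1 repression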
ssDAF12 agonist – activators of S. stercoralis DAF-12 nuclear receptor; 1% of 370,000 active; activation, % at 6.8 µM; HEK293 ssDAF-12/GRIP1 lit1-tk-luc reporter, luminescence; % of 3 µM dafachronic acid response;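 active means activation above the mean over all tested compounds plus 3 SD, cut at about 0.9% in these data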;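 further: 0% = DMSO-only wells and 100% = 3 µM delta7-dafachronic acid wells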
hgDAF-12 ag – activates the H. glycines DAF-12 receptor ligand-binding domain; 1.8% of 370,000 active; activation, % at 6.8 µM; HEK293 GAL4-hgDAF12 UAS-luciferase reporter, agonist luminescence; normalized to butyrate control;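 active means activation above a cutoff set at the mean of all screened compounds plus 3 SD, cut at about 10% in these data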;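 further: 0% = DMSO wells and 100% = sodium butyrate wells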
hcDAF-12 act – activators of H. contortus DAF-12 nuclear receptor | HEK293 hcDAF-12 lit1-tk-luc reporter, luminescence; 0% DMSO, 100% Δ7-dafachronic acid | activation, % at 6.8 µM | 1.4% of 370,000 active;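 active means activation above the mean of all tested compounds plus 3 SD, cut at about 5.5% in these data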;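 further: 100% = response to 3 µM Δ7-dafachronic acid high control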
DAX1 inh-2 – inhibits human nuclear receptor DAX1. 0.99% of 340,000 active. inhibition, % at 6.75 µM. P51843. HEK293 Gal4-DAX1 luciferase reporter, luminescence. AID 504766;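 active means inhibition above the mean over all tested compounds plus 3 SD, cut at about 4.2% in these data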;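 further: 0% = DAX1-transfected cells with DMSO and 100% = empty-vector control cells with DMSO; inhibition shows as a rise in luminescence from relieved DAX1 repression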
Target sequence (P51843 207-470 limits assumed): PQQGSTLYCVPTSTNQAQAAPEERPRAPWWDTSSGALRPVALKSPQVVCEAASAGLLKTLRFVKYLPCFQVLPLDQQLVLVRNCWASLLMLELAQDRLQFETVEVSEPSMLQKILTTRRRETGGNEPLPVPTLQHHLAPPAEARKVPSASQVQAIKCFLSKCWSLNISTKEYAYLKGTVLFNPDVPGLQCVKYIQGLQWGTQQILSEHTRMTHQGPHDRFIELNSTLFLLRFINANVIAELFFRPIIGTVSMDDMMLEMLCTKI
SMARCA2 act – activators of SMARCA2 function | MG213 cells, MMTV-luciferase reporter, dexamethasone, overnight | 1% of 370,000 active | activation, % at 9.1 µM; in the data active means activation above about 7.8%;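 further: 0% = vehicle wells and 100% = reference activator wells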
* marks the source's active call; other numbers are inactive results; · = no result given. Hits are enriched below; roughly 4.8% of the tested compounds scored in any of these assays.

SMILES	DAX1 inh-1	ssDAF12 agonist	hgDAF-12 ag	hcDAF-12 act	DAX1 inh-2	SMARCA2 act
N/C(=N\OC(=O)c1cc([N+](=O)[O-])ccc1Cl)c1ccccn1	-1	-1	-1	-1	4	5
O=C(Nc1cccc(C(F)(F)F)c1)OC1CC2CC1[C@H]1CCCCN1[C@H]2Cc1ccccc1 (stereo partly specified)	-1	-1	0	-1	·	-4
CCCCn1c(=N)n(CC(=O)O)c2ccccc21	0	-2	0	2	1	-2
C[C@@H]1CN(c2ccc(N3CCN(C(=O)OC(C)(C)C)C[C@@H]3C)cc2C#N)CCN1Cc1ccccc1	-2	0	-2	-2	·	-3
COC(=O)CNC(=O)[C@H](Cc1ccccc1)NC1(C(=O)NCCc2c[nH]c3ccccc23)CCCCC1	·	-1	0	1	·	·
CCOC(=O)c1sc2nc(NC(=O)C3CC3)sc2c1C	0	-1	1	2	1	-2
Cc1ccc(NC(=S)NC(=O)c2ccc(-c3ccc(Cl)cc3)o2)c(O)c1	0	2.5*	2	3	1	-3
CCOC(=O)C1=C(C)N=c2s/c(=C/c3ccc(OCC(=O)O)cc3)c(=O)n2C1c1ccc(OC)cc1OC (stereo unspecified)	1	1.8*	1	0	-1	2
COC(=O)CSc1nnc(-c2ccc(NS(=O)(=O)c3c(C(C)C)cc(C(C)C)cc3C(C)C)cc2)o1	1	-2	0	0	·	-4
CCOC(=O)c1nn(-c2ccc(Cl)cc2)cc1O	2	-1	7	2	8.9*	5
COc1ccc(NC(=O)NCCCN2CCN(c3ccc(F)cc3)CC2)cc1OC	1	-1	-1	-1	·	-5
CCCCOc1ccc(C(=O)N2CCNC(=O)C2CC(=O)OC(C)C)cc1 (stereo unspecified)	0	1.9*	0	-1	-1	3
CCCOc1ccc(-c2nnc(-c3ccco3)o2)cc1	3.7*	0	11*	4	-3	5
Cn1c(-c2ccc(F)c(F)c2)cc2onc(-c3ccccc3)c2c1=O	2	0	12*	4	4	8
Nn1c(SCC(=O)Nc2nccs2)nnc1-c1cc(-c2ccc(Cl)cc2)n[nH]1	0	0	4	0	·	-2
COC(=O)[C@]12C[C@H](CC(=O)NCC3CCCCC3)C(=O)N(Cc3ccc(Cl)cc3Cl)C1=C[C@H](COCc1ccccc1)O[C@@H]2C	-1	-1	0	-2	·	-3
COCCCNC(=S)NNC(=O)C1CC1c1ccc(C(C)(C)C)cc1 (stereo unspecified)	0	-2	3	0	5.2*	-2
CCCCNC(=O)C[C@H]1C[C@@]2(C(=O)OC)C(=C[C@H](COCc3ccccc3)O[C@@H]2C)N(Cc2ccccc2)C1=O	-1	-2	0	-2	·	-3
CCOC(=O)NC(=O)CSc1nc(-c2ccc(C)c(C)c2)cn1-c1ccccc1	2	0	10	5.7*	1	6
Cc1ccc(-n2c(SCC(=O)Nc3ccccc3-c3ccccc3)nnc2-c2ccccc2)cc1	-2	-1	0	-3	·	-4
Brc1ccc(-c2csc(N3CCNCC3)n2)cc1	·	-2	0	3	·	·
CCC(C)[C@@H](C(=O)OC)N(Cc1cn(Cc2ccccc2)nn1)S(=O)(=O)c1ccccc1Br (stereo partly specified)	0	-1	-1	-1	·	-3
CC(C)(C)NC(=O)[C@@H](c1cccnc1)N(C(=O)c1ccco1)c1ccc(C(C)(C)C)cc1	·	-1	3	-2	·	·
O=C(Nc1ccc(Nc2cccnc2)cc1)c1c[nH]c2ccccc12	0	-1	-1	0	·	1
O=C(NCCCNC1CCCCC1)c1ccc(/C=N/O)nc1	1	1.5*	0	5	-1	1
SMILES	DAX1 inh-1	ssDAF12 agonist	hgDAF-12 ag	hcDAF-12 act	DAX1 inh-2	SMARCA2 act
N#C/C(=C\c1ccc(N2CCOCC2)c([N+](=O)[O-])c1)c1nc2ccccc2[nH]1	0	-2	3	-1	-2	-2
O=C(NCCc1ccccc1)c1cc2ccccc2oc1=O	0	1	3	2	0	2
O=C1c2ccccc2C(=O)C12OC2c1ccc(Cl)cc1Cl (stereo unspecified)	0	1.5*	-1	5	1	-2
Cc1nn(S(=O)(=O)c2ccccc2)c(C)c1Sc1ccc([N+](=O)[O-])cc1	-2	-2	-2	-3	-1	-3
C[C@H](NC(=O)c1ccco1)C(=O)Nc1ccc2c(c1)OCO2	0	-1	-1	2	0	-1
Cc1ccc(S(=O)(=O)N2CCN(C(=O)c3cccn3C)CC2)cc1	0	-2	-3	0	·	-4
O=C(/C=C/c1ccccc1)c1ccc2c(c1)OCCCCO2	2	0	12*	4	2	0
CC(=O)Nc1ccc(NC(C)=C(C#N)C#N)cc1	0	-1	-2	1	4.3*	0
Cc1cc(C)cc(NC(=O)c2ccccc2CC[N+](=O)[O-])c1	0	-1	-1	-1	-1	0
CCOC(=O)C1(Cc2ccccc2)CCCN(C(=O)COc2ccccc2OC)C1 (stereo unspecified)	3	0	8	1	4.3*	7
CC(=O)Nc1nc2cc3c(cc2s1)OCO3	3	-1	13*	4	2	2
O=C(c1ccccc1F)N1CCN(c2ccc([N+](=O)[O-])c(N3CCOCC3)c2)CC1	-1	-1	3	0	5.8*	-4
Cn1c(=O)c(Oc2ccc(Cl)cc2)c(O)c2ccccc21	1	1.1*	0	1	-1	2
COc1cccc(-c2ccc3c(c2)[C@@H]2C[C@H]4[C@@H](CN2CC3)[C@H](C)ON4C)c1	0	0	0	0	·	-4
CCCCS(=O)(=O)N1CCCc2nc(-c3ccc(Br)cc3)ccc21	1	-1	2	1	·	-4
CCOC(=O)NC(=O)C(=CNc1ccc(C)cc1)C(=O)NC(=O)OCC	0	0	0	6.5*	1	-4
O=[N+]([O-])c1ccc(C2Nc3cccc4cccc(c34)N2)cc1	0	1.6*	2	3	1	1
O=C(O)c1ccc(-c2ccccc2Cl)o1	-1	-1	-3	-1	2	1
Cc1cccc(NC(=O)NCc2ccc3[nH]c(C)cc3c2)c1	1	-1	5	5	1	-1
COc1ccc(C2Nc3cccc4cccc(c34)N2)cc1Br	0	1.1*	2	5	-1	-1
CN(C)/C=N/c1ncc(C(=O)c2ccc(-c3ccccc3)cc2)s1	0	-2	12*	0	0	-3
Cn1ccnc1SCc1cn2cc(Br)ccc2n1	1	1.2*	8	3	0	1
Cc1cccc(NC(=O)Nc2cccc(C#N)c2)n1	1	0	4	-1	5.4*	2
